Test systems include SR leukemia; RPMI-8226 leukemia; OVCAR-8 ovarian; OVCAR-5 ovarian; OVCAR-4 ovarian; SK-OV-3 ovarian; IGROV1 ovarian; OVCAR-3 ovarian; HS 578T breast; NCI/ADR-RES ovarian.
What all share (test): NCI-60 one-dose screen, 48 h (100 = growth as untreated, 0 = no growth, -100 = all killed)
Details in all cases: 10 µM unless noted

About 83,000 compounds went through this panel and 20% of them were active in at least one assay; those are over-represented in the sample as a whole.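 In brief: 96-well plates, 48 h treatment, single concentration, percent growth endpoint.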 Unmarked numbers belong to inactive results. Calls of active or inactive are those of the source. Rule for the calls: active = growth percent below 10; inactive = the rest.

With `O=C(OC1CCCC1)c1ccccc1Cl`, the growth with SR leukemia was 104%; with RPMI-8226 leukemia it was 102%; in the assay on OVCAR-8 ovarian, 111%; in the assay with OVCAR-5 ovarian it was 96.2%; in the assay with OVCAR-4 ovarian it was 107%; in the assay with SK-OV-3 ovarian it was 108%. Besides, the growth is 106% with IGROV1 ovarian, 112% in the assay with OVCAR-3 ovarian, 91.7% in the assay with HS 578T breast and 108% with NCI/ADR-RES ovarian.

On to `O=C(CCCl)OCCOc1ccccc1`, for which the growth in the assay on SR leukemia was 94.5%; in the assay with RPMI-8226 leukemia, 53.6%; with OVCAR-8 ovarian it was 102%; in the assay on OVCAR-5 ovarian it was 109%; with OVCAR-4 ovarian, 102%; with SK-OV-3 ovarian it was 100%. For the same compound, the growth with IGROV1 ovarian is 104%; in the assay on OVCAR-3 ovarian it was 104%; with HS 578T breast, 98.8%; in the assay with NCI/ADR-RES ovarian, 106%.

On to `CNc1ccccc1C(=O)N/N=C/C=C/c1ccccc1`, for which the growth in the assay on SR leukemia is 2.42% (active); with RPMI-8226 leukemia it was 25.1%; in the assay with OVCAR-8 ovarian it was 6.6% (active); with OVCAR-5 ovarian, 47.1%; in the assay on OVCAR-4 ovarian it was 85.6%; in the assay on SK-OV-3 ovarian, 7.51% (active). The growth was 23% with IGROV1 ovarian, -23.7% (active) with OVCAR-3 ovarian, 16.5% with HS 578T breast and 3.92% (active) in the assay on NCI/ADR-RES ovarian.

With `CC(=O)c1cccc(N(C)S(=O)(=O)c2ccc(C)cc2)c1`, the growth is 44.7% with SR leukemia; 102% with RPMI-8226 leukemia; 101% with OVCAR-8 ovarian; 90.7% with OVCAR-5 ovarian; 87.7% in the assay with OVCAR-4 ovarian; 109% in the assay on SK-OV-3 ovarian. Besides, the growth with IGROV1 ovarian is 82.5%; in the assay with OVCAR-3 ovarian it was 105%; in the assay with HS 578T breast, 102%; in the assay with NCI/ADR-RES ovarian, 82.4%.

With `CN(C)CCOC(=O)Nc1ccc(Cc2ccc(NC(=O)OCCN(C)C)cc2)cc1`, the growth in the assay on SR leukemia was -39.4% [100 µM] (active); in the assay with RPMI-8226 leukemia, 16.8% [100 µM]; with OVCAR-8 ovarian it was 98.2% [100 µM]; with OVCAR-5 ovarian, 85.1% [100 µM]; in the assay with OVCAR-4 ovarian, 94.6% [100 µM]; with SK-OV-3 ovarian it was 137% [100 µM]. For the same compound, the growth was 83.2% [100 µM] with IGROV1 ovarian, 90.4% [100 µM] with OVCAR-3 ovarian, 73.1% [100 µM] with HS 578T breast and 98.5% [100 µM] with NCI/ADR-RES ovarian.

Take `CCCC(OC(C)=O)c1ccc2c(c1)OCO2` (stereo not given): the growth in the assay on SR leukemia is 103%; with RPMI-8226 leukemia, 107%; in the assay with OVCAR-8 ovarian, 99%; in the assay on OVCAR-5 ovarian, 106%; in the assay on OVCAR-4 ovarian, 110%; in the assay on SK-OV-3 ovarian, 105%. For the same compound, the growth with IGROV1 ovarian was 104%; in the assay with OVCAR-3 ovarian it was 105%; in the assay with HS 578T breast, 99.6%; in the assay with NCI/ADR-RES ovarian, 104%.

`O=C(NCc1ccccc1)c1cccc([N+](=O)[O-])c1`: the growth was 92.4% in the assay with SR leukemia; 91% in the assay on RPMI-8226 leukemia; 97.2% in the assay on OVCAR-8 ovarian; 116% with OVCAR-5 ovarian; 111% in the assay on OVCAR-4 ovarian; 108% with SK-OV-3 ovarian. Also, the growth with IGROV1 ovarian was 101%; in the assay with OVCAR-3 ovarian, 106%; with HS 578T breast it was 91.2%; with NCI/ADR-RES ovarian, 104%.

Take `CC(=O)[C@@]1(O)CC[C@H]2[C@@H]3CC[C@@H]4CC(=O)CC[C@]4(C)[C@H]3[C@@H](O)C[C@@]21C`: the growth with SR leukemia was 87.9%; in the assay on RPMI-8226 leukemia, 97.9%; in the assay with OVCAR-8 ovarian it was 101%; in the assay on OVCAR-5 ovarian, 91.7%; with OVCAR-4 ovarian it was 111%; in the assay with SK-OV-3 ovarian, 82.7%. For the same compound, the growth in the assay on IGROV1 ovarian was 103%; in the assay with OVCAR-3 ovarian, 109%; with HS 578T breast, 101%; in the assay with NCI/ADR-RES ovarian, 103%.

As to `Cc1[nH]nc(C(N)=O)c1[N+](=O)[O-]`, the growth with SR leukemia was 84.7%; in the assay with RPMI-8226 leukemia, 96.3%; in the assay on OVCAR-8 ovarian, 108%; with OVCAR-5 ovarian it was 104%; with OVCAR-4 ovarian, 122%; in the assay with SK-OV-3 ovarian it was 101%. The growth was 115% in the assay with IGROV1 ovarian, 101% in the assay on OVCAR-3 ovarian, 87.7% in the assay with HS 578T breast and 102% in the assay with NCI/ADR-RES ovarian.

With `CCCCCCCCCc1ccc(OC(C)=O)cc1`, the growth is 102% in the assay with SR leukemia; 91.8% with RPMI-8226 leukemia; 101% in the assay on OVCAR-8 ovarian; 105% with OVCAR-5 ovarian; 107% in the assay with OVCAR-4 ovarian; 119% in the assay with SK-OV-3 ovarian. Moreover, the growth with IGROV1 ovarian was 111%; in the assay with OVCAR-3 ovarian, 108%; with HS 578T breast, 96.3%; in the assay with NCI/ADR-RES ovarian, 119%.

As to `COc1ccc(C)cc1NC(=O)SC(C)C`, the growth in the assay on SR leukemia is 95.3% [100 µM]; in the assay on RPMI-8226 leukemia it was 99% [100 µM]; in the assay on OVCAR-8 ovarian, 105% [100 µM]; in the assay on OVCAR-5 ovarian, 102% [100 µM]; in the assay on OVCAR-4 ovarian, 96.7% [100 µM]; in the assay on SK-OV-3 ovarian it was 111% [100 µM]. Further, the growth in the assay with IGROV1 ovarian was 102% [100 µM]; with OVCAR-3 ovarian it was 116% [100 µM]; in the assay on HS 578T breast, 102% [100 µM]; in the assay on NCI/ADR-RES ovarian, 103% [100 µM].

Turning to `O=c1nc(Nc2cccc(Cl)c2)oc2cc(Cl)oc(=O)c12`, the growth in the assay on SR leukemia was 2.45% (active); with RPMI-8226 leukemia it was 26.8%; in the assay with OVCAR-8 ovarian it was 62.9%; with OVCAR-5 ovarian it was 88%; in the assay on OVCAR-4 ovarian, 89.9%; in the assay with SK-OV-3 ovarian, 98.4%. For the same compound, the growth in the assay on IGROV1 ovarian is 12.4%; with OVCAR-3 ovarian, 51.6%; in the assay with HS 578T breast, 62.3%; in the assay on NCI/ADR-RES ovarian, 89%.

In the case of `CC(=O)C1C(=O)C(=O)N(c2ccc(Cl)c(Cl)c2)C1=O` (stereo not given), the growth with SR leukemia was 91.2%; in the assay on RPMI-8226 leukemia, 107%; with OVCAR-8 ovarian, 101%; in the assay on OVCAR-5 ovarian, 104%; in the assay on OVCAR-4 ovarian, 88.5%; with SK-OV-3 ovarian, 106%. The growth in the assay with IGROV1 ovarian was 98.6%; with OVCAR-3 ovarian it was 107%; in the assay on HS 578T breast it was 103%; in the assay on NCI/ADR-RES ovarian, 97%.

For the compound `Cc1c(-c2ccc(C3CCCCC3)cc2)nc2ccc(F)cc2c1C(=O)O`, the growth with SR leukemia is 7.53% (active); with RPMI-8226 leukemia, 56.1%; in the assay on OVCAR-8 ovarian, 37.6%; in the assay on OVCAR-5 ovarian it was 76.7%; in the assay with OVCAR-4 ovarian, 84.2%; in the assay with SK-OV-3 ovarian, 58.2%. The growth is 29.7% in the assay with IGROV1 ovarian, 41% with OVCAR-3 ovarian, 75.3% in the assay with HS 578T breast and 45.7% in the assay with NCI/ADR-RES ovarian.

For the compound `COc1ccc(C(=O)/C(=N/Nc2ccccc2)c2ccc(OC)cc2)cc1`, the growth with SR leukemia is 86%; in the assay on RPMI-8226 leukemia, 92.9%; with OVCAR-8 ovarian it was 115%; in the assay with OVCAR-5 ovarian, 94.2%; with OVCAR-4 ovarian, 87.2%; with SK-OV-3 ovarian, 104%. In addition, the growth in the assay with IGROV1 ovarian was 91.5%; in the assay on OVCAR-3 ovarian, 103%; in the assay with HS 578T breast it was 102%; in the assay with NCI/ADR-RES ovarian it was 97.5%.

The record behind these values is PubChem BioAssay (NCI).
